# Assay results: paper PMC7862700, “An all-to-all approach to the identification of sequence-specific readers for epigenetic DNA modifications on cytosine”
# How the values were obtained:
# Assay in all cases: DAPPL (digital affinity profiling via proximity ligation, sequencing); 10 mM Tris-HCl pH 7.5, 50 mM NaCl, 1 mM DTT, 4% glycerol, room temperature, 30 min; GST-TFs on glutathione beads, 16-mer random dsDNA library, 0.1% formaldehyde crosslink after washing; high values mean tight binding
# [1] = target: T1, FEV (Homo sapiens, UniProt Q99581 1-238); settings: protein: recombinant; tags: N-terminal GST; dsDNA, one strand shown
# T1 sequence: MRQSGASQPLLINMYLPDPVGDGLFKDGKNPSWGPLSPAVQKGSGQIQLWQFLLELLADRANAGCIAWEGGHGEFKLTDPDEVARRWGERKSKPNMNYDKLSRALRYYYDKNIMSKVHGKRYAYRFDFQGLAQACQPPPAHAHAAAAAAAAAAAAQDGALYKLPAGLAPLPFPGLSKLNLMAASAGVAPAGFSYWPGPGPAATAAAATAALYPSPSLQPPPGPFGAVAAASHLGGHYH
# Summary of the method: (§1)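 Sequencing on an Illumina NextSeq500 followed washing, crosslinking with 0.1% formaldehyde, proximity ligation (BsaI/T4 ligase, 1 h, 37 °C) and PCR amplification of pools that had been incubated for 30 min at room temperature with 200 nmole of a random double-stranded 16-mer DNA library in Tris/NaCl/DTT/glycerol buffer. Each pool held DNA-barcoded human transcription factors, expressed in yeast as GST fusions and captured on glutathione beads, plus a tag-only sample. Binding signal is a hexamer's read frequency for a factor divided by its frequency in the tag-only sample.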
# [2] = target: ETV5 (Homo sapiens, UniProt P41161 1-510); settings: protein: recombinant; tags: N-terminal GST; dsDNA, one strand shown
# Summary of the method: as §1
# [3] = target: HSF1 (Homo sapiens, UniProt Q00613 1-529); settings: protein: recombinant; tags: N-terminal GST; chain copies: 3; dsDNA, one strand shown
# Summary of the method: as §1
# [4] = target: T2, SPIC (Homo sapiens, UniProt Q8N5J4 1-248); settings: protein: recombinant; tags: N-terminal GST; dsDNA, one strand shown
# T2 sequence: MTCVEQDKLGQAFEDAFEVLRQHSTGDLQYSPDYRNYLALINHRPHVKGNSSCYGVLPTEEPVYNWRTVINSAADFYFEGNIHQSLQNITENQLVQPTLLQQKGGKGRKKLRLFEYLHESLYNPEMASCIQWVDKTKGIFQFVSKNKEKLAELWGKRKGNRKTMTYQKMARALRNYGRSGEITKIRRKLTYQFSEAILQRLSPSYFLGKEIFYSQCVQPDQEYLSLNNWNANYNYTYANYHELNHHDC
# Summary of the method: as §1
# [5] = target: ELF4 (Homo sapiens, UniProt Q99607 1-663); settings: protein: recombinant; tags: N-terminal GST; dsDNA, one strand shown
# Summary of the method: as §1
# [6] = target: T3, ELK4 (Homo sapiens, UniProt P28324-2 1-405); settings: protein: recombinant; tags: N-terminal GST; dsDNA, one strand shown
# T3 sequence: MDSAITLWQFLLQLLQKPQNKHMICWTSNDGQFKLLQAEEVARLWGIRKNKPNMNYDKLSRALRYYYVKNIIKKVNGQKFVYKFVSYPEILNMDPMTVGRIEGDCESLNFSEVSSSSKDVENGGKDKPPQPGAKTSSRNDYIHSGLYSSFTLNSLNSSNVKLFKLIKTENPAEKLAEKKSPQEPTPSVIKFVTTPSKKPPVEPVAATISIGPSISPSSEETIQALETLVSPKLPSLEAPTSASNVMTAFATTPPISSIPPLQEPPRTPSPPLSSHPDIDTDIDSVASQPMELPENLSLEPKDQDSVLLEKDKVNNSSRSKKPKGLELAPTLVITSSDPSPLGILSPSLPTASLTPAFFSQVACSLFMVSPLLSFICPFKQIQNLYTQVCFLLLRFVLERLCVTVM
# Summary of the method: as §1
# [7] = target: T4, ETV2 (Homo sapiens, UniProt O00321 1-342); settings: protein: recombinant; tags: N-terminal GST; dsDNA, one strand shown
# T4 sequence: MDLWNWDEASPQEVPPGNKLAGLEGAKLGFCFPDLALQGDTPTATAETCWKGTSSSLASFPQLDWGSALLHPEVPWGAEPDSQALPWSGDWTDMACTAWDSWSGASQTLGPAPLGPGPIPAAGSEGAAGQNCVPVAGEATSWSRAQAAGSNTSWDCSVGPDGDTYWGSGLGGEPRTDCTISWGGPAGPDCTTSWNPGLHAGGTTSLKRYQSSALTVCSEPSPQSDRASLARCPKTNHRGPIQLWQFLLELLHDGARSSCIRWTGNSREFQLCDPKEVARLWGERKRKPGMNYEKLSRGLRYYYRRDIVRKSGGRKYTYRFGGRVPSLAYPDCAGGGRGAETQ
# Summary of the method: as §1
# [8] = target: T5, ELF3 (Homo sapiens, UniProt P78545 1-371); settings: protein: recombinant; tags: N-terminal GST; dsDNA, one strand shown
# T5 sequence: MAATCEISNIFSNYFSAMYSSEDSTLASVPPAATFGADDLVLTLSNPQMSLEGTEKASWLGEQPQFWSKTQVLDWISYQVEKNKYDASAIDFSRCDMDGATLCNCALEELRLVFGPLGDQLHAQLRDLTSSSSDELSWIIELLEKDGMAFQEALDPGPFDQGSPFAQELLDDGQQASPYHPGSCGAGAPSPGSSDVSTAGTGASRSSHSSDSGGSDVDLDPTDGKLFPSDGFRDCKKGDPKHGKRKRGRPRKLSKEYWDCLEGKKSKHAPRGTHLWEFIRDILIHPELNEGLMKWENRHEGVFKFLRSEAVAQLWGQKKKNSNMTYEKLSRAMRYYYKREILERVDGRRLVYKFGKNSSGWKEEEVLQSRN
# Summary of the method: as §1
# Sequence of ELF4 (Q99607 whole entry): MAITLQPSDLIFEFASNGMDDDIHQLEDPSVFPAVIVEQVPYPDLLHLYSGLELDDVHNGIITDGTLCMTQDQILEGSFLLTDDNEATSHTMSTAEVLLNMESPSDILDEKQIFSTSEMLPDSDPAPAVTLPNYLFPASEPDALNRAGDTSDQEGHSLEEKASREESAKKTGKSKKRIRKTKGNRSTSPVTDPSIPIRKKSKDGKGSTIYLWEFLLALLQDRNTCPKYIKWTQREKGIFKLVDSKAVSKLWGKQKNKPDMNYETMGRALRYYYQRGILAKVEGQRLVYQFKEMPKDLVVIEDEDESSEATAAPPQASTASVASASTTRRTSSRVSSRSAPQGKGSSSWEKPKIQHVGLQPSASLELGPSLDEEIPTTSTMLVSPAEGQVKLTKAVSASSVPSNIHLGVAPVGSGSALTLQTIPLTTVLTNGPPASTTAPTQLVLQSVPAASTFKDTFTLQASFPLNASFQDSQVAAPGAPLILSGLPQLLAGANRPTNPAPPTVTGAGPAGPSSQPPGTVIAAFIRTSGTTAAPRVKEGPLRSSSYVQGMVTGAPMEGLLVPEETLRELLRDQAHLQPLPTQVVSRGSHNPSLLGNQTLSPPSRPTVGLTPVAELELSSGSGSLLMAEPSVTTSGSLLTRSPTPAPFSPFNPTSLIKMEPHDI
# Sequence of ETV5 (P41161 whole entry): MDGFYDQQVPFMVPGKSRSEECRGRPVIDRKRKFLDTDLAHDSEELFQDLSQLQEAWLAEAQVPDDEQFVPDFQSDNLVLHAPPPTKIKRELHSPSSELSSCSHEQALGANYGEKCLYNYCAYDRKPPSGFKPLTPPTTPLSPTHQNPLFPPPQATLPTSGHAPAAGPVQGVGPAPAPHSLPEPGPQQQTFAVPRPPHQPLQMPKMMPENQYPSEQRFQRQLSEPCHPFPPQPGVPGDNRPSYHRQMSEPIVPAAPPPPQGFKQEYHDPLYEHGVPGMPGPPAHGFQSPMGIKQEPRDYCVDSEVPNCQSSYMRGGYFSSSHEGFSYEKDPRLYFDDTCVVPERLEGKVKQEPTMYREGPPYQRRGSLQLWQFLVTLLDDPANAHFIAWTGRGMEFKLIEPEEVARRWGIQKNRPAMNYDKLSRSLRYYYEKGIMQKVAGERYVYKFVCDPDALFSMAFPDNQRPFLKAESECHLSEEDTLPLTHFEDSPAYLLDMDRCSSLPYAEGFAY
# Sequence of HSF1 (Q00613 whole entry): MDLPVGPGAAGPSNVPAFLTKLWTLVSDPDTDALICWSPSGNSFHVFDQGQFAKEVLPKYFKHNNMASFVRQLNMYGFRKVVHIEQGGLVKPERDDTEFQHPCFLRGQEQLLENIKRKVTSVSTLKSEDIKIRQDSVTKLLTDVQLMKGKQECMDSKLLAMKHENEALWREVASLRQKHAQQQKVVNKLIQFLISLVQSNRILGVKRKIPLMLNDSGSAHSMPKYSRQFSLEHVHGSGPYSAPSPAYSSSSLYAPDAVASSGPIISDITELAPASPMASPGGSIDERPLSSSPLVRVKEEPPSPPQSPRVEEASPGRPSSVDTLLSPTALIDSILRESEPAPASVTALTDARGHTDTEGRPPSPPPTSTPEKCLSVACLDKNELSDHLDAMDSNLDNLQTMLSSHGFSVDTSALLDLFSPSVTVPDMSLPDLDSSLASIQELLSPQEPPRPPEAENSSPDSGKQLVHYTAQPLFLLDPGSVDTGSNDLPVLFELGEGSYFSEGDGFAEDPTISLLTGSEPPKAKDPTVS
sequence,measurement,setting,value
GTTCCA,binding signal,[1],"1.01 fold enrichment (6-mer frequency, TF over GST control)"
same,binding signal,[2],"1.05 fold enrichment (6-mer frequency, TF over GST control)"
same,binding signal,[3],"1.79 fold enrichment (6-mer frequency, TF over GST control)"
same,binding signal,[4],"1.21 fold enrichment (6-mer frequency, TF over GST control)"
same,binding signal,[5],"1.13 fold enrichment (6-mer frequency, TF over GST control)"
same,binding signal,[6],"1.14 fold enrichment (6-mer frequency, TF over GST control)"
same,binding signal,[7],"1.06 fold enrichment (6-mer frequency, TF over GST control)"
same,binding signal,[8],"1.12 fold enrichment (6-mer frequency, TF over GST control)"
